Compound activity (PubChem BioAssay)
This is one part of a sample in which hits are shown more often than they occur.
Pf Dd2 growth: inhibitors of Plasmodium falciparum Dd2 growth; Potency, µM (series often up to 28.9 µM), for the others: top-dose activity, negative = inhibition, most hits filed as inhibitors; P. falciparum Dd2 growth, SYBR Green, 72 h; 4.3% of 120,000 active; AID 1347417; active = well fitted inhibition curve with a large enough effect;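 note: plate controls were DMSO vehicle for no effect and reference drug for full effect; nearly all actives have a fitted effect of over 65% in size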
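Infected erythrocytes (Dd2, 0.3% parasitemia, 2.5% hematocrit final) are added to compound in RPMI-1640/Albumax II medium, grown 72 h at 37C in low oxygen, then lysed with saponin/Triton-X containing SYBR Green and read by fluorescence.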
* marks the source's active call; other numbers are inactive results; i = inactive; [ ] = another dose, or the depositor's remark. Potency is the fitted concentration of half-maximal effect.

SMILES	Pf Dd2 growth
Cc1cnc(CC2CCCN(C(=O)N(C)C)C2)n1C(C)C (centres undefined)	-11%
Cc1cccc(OCC(=O)N2CCC3(CC2)NC(=O)N(c2ccc(F)cc2)N3)c1	i
O=C(c1cc(=O)[nH]c2cc(F)ccc12)N1CCCC(CCc2ccc(F)cc2)C1 (centres undefined)	-16%
Cc1nnc(N2CCC(C(=O)NC(C)C)CC2)c2nn(-c3ccccc3)c(C)c12	9%
O=C(Cn1nc2n(c1=O)CCCC2)NCCc1ccc(Cl)cc1	i
O=C1NC2(CCN(Cc3ccc(OC(F)(F)F)cc3)CC2)COc2ccccc21	2.2µM*
COc1ccc(NC(=O)c2ccc3c(c2)sc2nc(-c4ccc(OC)cc4)cn23)cc1	i
CC(=O)N1CCC(N2CCC[C@H]2c2nc(-c3ccnc(N4CCC(C(N)=O)CC4)c3)no2)CC1	i
Cc1ccccc1Cn1c2ccccc2c2cnn(CC(=O)NC3CCCCCC3)c(=O)c21	12%
CC(=O)N1CCN(Cc2nc3c(n2Cc2ccccc2)C(=O)N(Cc2cccc(Cl)c2)CCN3)CC1	-14%
Cc1ccc(C)c(NC(=O)Cn2cc(C(=O)c3ccc(Cl)cc3)c(=O)c3ccc(C)nc32)c1	-10%
COc1ccccc1[C@@H]1CN(C(=O)CCc2scnc2C)C[C@H]1C(=O)O	-12%
CCCNC(=O)N(CCC)CC1CCOC1 (centres undefined)	-5%[5.79 µM]
Cc1oc(-c2cccc(Cl)c2)nc1CN1CCOCC1	2%
COc1cccc(-c2ncc3c(n2)OCCN(Cc2ccc(F)cc2F)C3=O)c1	-21%[44.1 µM]
COCCn1nc2n(c1=O)CCN(C(=O)c1cncc(Br)c1)CC2	52%
CCc1csc(CNC2CCC3(CCNCC3)CC2)n1	-12%
COc1ccc(CN2CCC(N3CCCCCC3=O)CC2)cc1	13%[44.1 µM]
CCc1cc(N(C)Cc2ccc(OC)c(OC)c2)n2nccc2n1	-4%
CCC(=O)N1CCC(c2noc(COC)n2)C1 (centres undefined)	22%
CCc1cc(C(=O)N2CC[C@@H]3[C@@H](CCC(=O)N3CCc3cnc[nH]3)C2)n[nH]1	-10%
COCC(=O)NC[C@@H]1C=C(C)[C@H](Cc2nc3ccc(F)cc3[nH]2)C[C@H]1C(C)C	13µM*
COCC(=O)NC[C@H]1O[C@@H](CC(=O)N(C)Cc2ccccc2)[C@H](O)[C@@H]1O	10%[44.1 µM]
O=C(/C=C/c1cn(CC(O)CN2CCCCCC2)c2ccccc12)c1ccccc1 (centres undefined)	10µM*
CNC(=O)c1ccc2c(c1)NC(C)(CCCCc1ccccc1)CO2 (centres undefined)	i
SMILES	Pf Dd2 growth
O=C(NCc1ccncc1)C1CN(Cc2ccoc2)CC12CCOCC2 (centres undefined)	-23%
Cc1ccc(-c2cccc(CN3C4CCC3CN(C(C)C)C4)c2)c(C)c1	10µM*
COc1ccc2[nH]cc(CCNC(=O)CCC[C@H]3NC[C@@H]4C[C@H]3CN(Cc3ccccc3)C4)c2c1	10µM*
CC(C)n1ccnc1CN1CCCC12CCN(c1ccc(C(F)(F)F)cn1)CC2	13µM*
O=C(c1ccc[n+]([O-])c1)N1CCOC(CC(c2ccccc2)c2ccccc2)C1 (centres undefined)	-23%
CC1(C)[C@H](Cc2cc(CN3CCOCC3)on2)C[C@@H]1NS(=O)(=O)Cc1ccccc1	-24%[44.1 µM]
COc1cncc([C@@H](NC(=O)Cc2cn3ccsc3n2)C2CC(O)C2)c1 (some centres undefined)	-23%
COc1cc(C(=O)Nc2ccc(NC(=O)c3ccc(C(C)(C)C)cc3)cc2)cc(OC)c1OC	i
CCc1noc(C)c1C(=O)N1CCCC(CO)(CC=C(C)C)C1 (centres undefined)	-13%
COc1ccc(-c2c(C)c3cc(OC(=O)N4CCOCC4)ccc3oc2=O)cc1	-17%
Cc1ccccc1C(=O)Nc1sc2c(c1C(=O)N1CCCCC1)CCC(C(C)(C)C)C2 (centres undefined)	5.6µM*
O=C(CN1C(=O)NC2(CCS(=O)(=O)CC2)C1=O)Nc1ccc(Cl)cc1F	9%
CC(C)c1ccc(C(=O)N[C@H](C2CCNCC2)C2CC(O)C2)c(=O)n1C (some centres undefined)	-5%
COc1ccc(CCNC(=O)C2CCN(S(=O)(=O)c3c(C)noc3/C=C/c3ccc(C)cc3)CC2)cc1OC	-5%
CCOc1ccccc1NC(=O)c1c(NCc2ccc(C)o2)sc2c1CCC(C)C2 (centres undefined)	44%
CCCN1CCN(C(=O)Cn2ncc3c4ccccc4n(Cc4cccc(Cl)c4)c3c2=O)CC1	11µM*
COc1ccc(Cl)cc1NC(=O)CSc1nc2c([nH]c3ccccc32)c(=O)n1-c1ccccc1	4.5µM*
N#Cc1c(Nc2cccc(F)c2)sc(C(=O)c2ccc(Cl)cc2)c1N	22%
COc1cccc2cc(-c3nc(-c4ccc(C)cc4)c(C)s3)c(=O)oc12	75%
COc1ccc2[nH]c3c(c2c1)CCNC31CCN(C(=O)c2ccncc2)CC1	i
O=C(Cn1ccn2nc3c(c2c1=O)CCCC3)Nc1ccc(C(F)(F)F)cc1	-11%
Cc1ccoc1C(=O)N1CC(F)(F)C[C@H]1c1nnc(C2CC2)o1	-14%
CCOC(=O)C1=C(C)N=C2SC=C(CC(=O)N3CCOCC3)N2C1c1cccc(OC)c1OC (centres undefined)	i
CCOC(=O)Cn1c(=O)n(CC2CCCO2)c2nc(-c3ccccc3Cl)nc(C(N)=O)c21 (centres undefined)	6%
O=C1CC(c2ccccc2)N(C(=O)NCc2ccccc2)CCCCCN1 (centres undefined)	-2%
SMILES	Pf Dd2 growth
O=C(NCc1ccccc1)N1CCC(N2CC(OCC3CC3)C23CCOCC3)CC1 (centres undefined)	-8%
O=C(NCCc1ccc(Cl)cc1)c1nc(-c2ccccc2)c2ccccn12	-7%
Cc1noc(-c2cccn3c(CNC(=O)c4ccccc4)nnc23)n1	-10%
CC1(C(=O)N2CCCC(CCc3ccc(F)c(F)c3)C2)CC1 (centres undefined)	i
CCCN(CCC)CCNC(=O)c1cc2c(-c3ccccc3F)nn(C)c2s1	4µM*
CCCc1cc(C(=O)N[C@H](c2ccccn2)C2CC(O)C2)cs1 (some centres undefined)	-1%
Cc1oc2c(c1C(=O)N1CCSCC1)CN(Cc1cccc(F)c1)CC2	11µM*
O=C(N[C@@H]1c2ccccc2C[C@@H]1O)c1cc(COc2ccccc2F)[nH]n1	-18%
CN1C(=O)C(c2ccccc2)CC12CCN(C(=O)c1ccc(F)cc1F)CC2 (centres undefined)	-12%
COc1cccc(CN2CCNc3cnc(-c4ccccc4)cc3C2)c1	-3%[44.1 µM]
Cc1nn(-c2ccccc2)c2nc(C3CC3)cc(C(=O)Nc3cccc(F)c3)c12	10µM*
CCOC(=O)c1ccc(NC(=O)N2Cc3[nH]cnc3C[C@H]2c2nc(-c3ccc(C)cc3)no2)cc1	-8%
O=c1c2cc3c(cc2n(Cc2cccc(Cl)c2)c(=O)n1Cc1nc(-c2ccccc2)no1)OCO3	16%
COc1ccc2nc(CO[C@H]3CN(Cc4cn(C)c5ccccc45)C[C@H]3F)[nH]c2c1	-30%[44.1 µM]
Cc1cc(C(=O)NCc2cccnc2N2CCCC(O)C2)c(C)o1 (centres undefined)	-25%
COc1cccc(Cn2c(=O)n(CC3CCC(C(=O)N4CCOCC4)CC3)c(=O)c3sccc32)c1 (centres undefined)	8.9µM*
CCOc1ccccc1CN1CCc2nc(N(C)C)[nH]c(=O)c2CC1	i[5.79 µM]
Cc1ccc(-c2noc([C@@H]3CCCN3C(=O)c3ccc(C)nc3)n2)cc1	i
Cc1noc(C)c1-c1cc2cc(CN(C)C)oc2c(Nc2ccncn2)n1	i
CS(=O)(=O)N(Cc1cccnc1)C1CN(C(=O)CCCc2c[nH]c3ccccc23)C1	-22%
CC1=C(C(=O)Nc2ccc(C)cc2C)C(c2ccc(Cl)cc2)n2nc(C(=O)OC(C)C)nc2N1 (centres undefined)	-5%
